In PubChem BioAssay:
Calls of active or inactive are those of the source.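 Rule for the calls, unless noted: active = inhibition above 20% together with a positive visual image hit; inconclusive = visual image hit but inhibition not above 20%; inactive = no visual image hit.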

Legend:
[1] = inhibitors of TNFa-induced NFkB p65 translocation, primary screen, imaging, HUVEC, MLSMR starter and 10KST1 sets (AID 438); conditions: HUVEC TNFa-induced p65 nuclear translocation; cell count: measured here: nuclei count (cytotoxicity indicator), at 2.08 µM; inhibition: at 2 µM, stronger effect = higher value, 0% TNFa-plus-vehicle, 100% no-TNFa wells;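 note: compound added about 3h40 before a 20 min TNFalpha stimulation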;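 for inhibition: signal is the nuclear over cytoplasmic p65 intensity ratio per well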
[2] = inhibitors of mutant huntingtin aggregation, primary screen, imaging, exon1htt(103Q)mCFP cells, high-content imaging (AID 483;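 active = visual image review flags a hit and inhibition of aggregation exceeds 20%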;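 note: compound exposure lasted 3 days before fixation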;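 for nuclei count: percent of the per-plate median nuclei count of sample wells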); conditions: exon1htt(103Q)mCFP cell line, aggregate imaging, at 2 µM; inhibition of aggregation: stronger effect = higher value; nuclei count: measured here: cell count, toxicity
[3] = inhibitors of E-selectin induction by TNFa, primary screen, imaging, HUVEC, immunofluorescence, MLSMR starter and 10KST1 sets (AID 487;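 active = visually confirmed hit in the image check and inhibition above 20%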;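 for inhibition: signal is fraction of cell area covered by stained E-selectin grains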;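 for nuclei count: 100% = median nuclei count of all wells on the same plate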); conditions: HUVEC TNFalpha-induced E-selectin immunofluorescence imaging, at 2 µM; inhibition: stronger effect = higher value; nuclei count: measured here: cell number, toxicity
[4] = molecular target: Voltage-gated potassium channel subunit beta-2 (Rattus norvegicus) (UniProt P62483); experiment: KvBeta enzyme negative modulators, primary screen, biochemical, NADPH fluorescence (AID 622;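 active = fluorescence slope higher than the sample average by over 3 SD, cut at about -0.22 in these data, passing the limit was not always enough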;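 note: slope of raw intensity against log time taken from 70 to 1610 s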); conditions: recombinant KvBeta, 4-cyanobenzaldehyde reduction, at 10 µM, stronger effect = higher value
Sequence of Voltage-gated potassium channel subunit beta-2 (Rattus norvegicus) (P62483 whole entry, looked up): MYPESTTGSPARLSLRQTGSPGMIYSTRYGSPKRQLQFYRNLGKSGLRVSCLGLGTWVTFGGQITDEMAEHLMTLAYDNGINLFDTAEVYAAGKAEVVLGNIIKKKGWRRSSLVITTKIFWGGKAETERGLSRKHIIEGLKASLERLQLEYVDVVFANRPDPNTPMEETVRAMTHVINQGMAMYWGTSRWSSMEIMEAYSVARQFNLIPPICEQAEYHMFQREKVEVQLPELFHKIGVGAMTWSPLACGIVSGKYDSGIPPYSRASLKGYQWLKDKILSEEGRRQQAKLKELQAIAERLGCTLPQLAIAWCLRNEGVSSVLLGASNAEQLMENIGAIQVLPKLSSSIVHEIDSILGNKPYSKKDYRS

[5] = molecular target: Voltage-gated potassium channel subunit beta-2 (Rattus norvegicus) (UniProt P62483); experiment: KvBeta positive modulators, primary screen, biochemical, NADPH fluorescence (AID 623;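 active = NADPH fluorescence slope more negative than the mean of all samples by about 3 SD, 99.7% confidence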;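 note: fluorescence intensity change per second fitted from 20 to 320 s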); conditions: Recombinant KvBeta, NADPH fluorescence decrease slope, 10 min; at 10 µM; stronger effect = lower value
[6] = molecular target: Alpha-2C adrenergic receptor (Homo sapiens) (UniProt P18825); experiment: modulators of alpha2C/GIRK thallium flux, primary screen, cell-based, HEK293 alpha2C/GIRK1/2 (AID 624;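 active = fluorescence slope after compound addition differing from the mean of all screened samples at 99.7% confidence, in either direction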;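 note: slope of fluorescence ratio to pre-addition baseline per second over 15 to 24 s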); conditions: thallium flux BTC fluorescence, at 10 µM, actives lie on both sides
Sequence of Alpha-2C adrenergic receptor (Homo sapiens) (P18825 whole entry, looked up): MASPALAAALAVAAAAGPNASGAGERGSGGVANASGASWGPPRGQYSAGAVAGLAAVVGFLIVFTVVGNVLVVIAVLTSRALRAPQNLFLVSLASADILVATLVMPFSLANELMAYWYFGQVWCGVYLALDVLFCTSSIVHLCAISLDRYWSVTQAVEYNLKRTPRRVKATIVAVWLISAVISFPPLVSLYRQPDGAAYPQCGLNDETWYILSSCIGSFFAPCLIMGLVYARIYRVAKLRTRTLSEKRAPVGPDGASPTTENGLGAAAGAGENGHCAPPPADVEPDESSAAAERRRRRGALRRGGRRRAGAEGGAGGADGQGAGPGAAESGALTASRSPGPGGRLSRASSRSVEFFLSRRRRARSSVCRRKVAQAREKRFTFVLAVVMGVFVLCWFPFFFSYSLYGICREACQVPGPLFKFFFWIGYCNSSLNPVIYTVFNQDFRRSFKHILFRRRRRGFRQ

[7] = inhibitors of Sendai virus-induced IRF3 signaling, primary screen, TLR/RLR signaling modifier project, cell-based, Sendai virus stimulus, luciferase, 10K MLSCN set (AID 602276;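 active = inhibition at or above 50% at 10 µM; inactive = inhibition below 50%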;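 note: firefly luciferase from ISG56 promoter only with Renilla not read in this screen; 0% = Sendai virus plus DMSO and 100% = medium plus DMSO without virus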); conditions: HEK293 RL24 IRF3 luciferase reporter, at 10 µM, stronger effect = higher value
[8] = inhibitors of poly I:C-induced TLR3 signaling, primary screen, cell-based, poly I:C stimulus, luciferase, 10K MLSCN set (AID 602277;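 active = inhibition of the reporter signal at or above 50%; inactive = inhibition below 50%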); conditions: HEK293-TLR3 RL24 IRF3 luciferase reporter, at 10 µM, stronger effect = higher value

Row | SMILES | cell count [1] | inhibition [1] | inhibition of aggregation [2] | nuclei count [2] [%] | inhibition [3] | nuclei count [3] [%] | fluorescence slope [4] | NADPH fluorescence slope [5] | slope [6] | inhibition [7] | inhibition [8]
1 | CC(C)(C)NC(=O)COC(=O)c1snc(C(=O)NC2CCCCC2)c1N | 236 | 13.3% (inactive) | 3.3% (inactive) | 99.5 | -55.6% (inactive) | 96.2 | -0.586 (inactive) | 2.8e-05 (inactive) | 0.00501 (inactive) | 9.79% (inactive) | -26% (inactive)
2 | Cc1ccc(S(=O)(=O)N2CCN(C(=O)CN3CCOCC3)C2C(C)C)cc1 (stereo not drawn) | 309 | -5% (inactive) | -6.9% (inactive) | 105 | -99.4% (inactive) | 105 | -0.621 (inactive) | 6.8e-06 (inactive) | 0.0064 (inactive) | 4.53% (inactive) | 12.9% (inactive)
3 | CN(CC(=O)Nc1sccc1C#N)C1CCCCC1 | 723 | -7.3% (inactive) | -178% (inactive) | 7.1 | -27.2% (inactive) | 125 | -0.42 (inactive) | -1.4e-05 (inactive) | 0.00552 (inactive) | -14.2% (inactive) | 99.3% (active)
4 | Cc1ccc(-c2nnc(SCC(=O)N3CC(C)CC(C)C3)o2)cc1C (stereo not drawn) | 557 | -1.6% (inactive) | 1.6% (inactive) | 32.1 | -32.7% (inactive) | 120 | -0.527 (inactive) | -4.3e-05 (inactive) | 0.00676 (inactive) | -0.246% (inactive) | 9.23% (inactive)
5 | COc1cccc(C(=O)Nc2ccc(NC(C)=O)cn2)c1 | 759 | -4.3% (inactive) | -0.2% (inactive) | 96.3 | -84.7% (inactive) | 123 | -0.469 (inactive) | -5.3e-05 (inactive) | 0.00617 (inactive) | -36.2% (inactive) | -56% (inactive)
6 | O=C(c1cccc(C(=O)N2CCN(c3ccc(F)cc3)CC2)c1)N1CCN(c2ccc(F)cc2)CC1 | 692 | 1.5% (inactive) | -21.7% (inactive) | 68.1 | -6.5% (inactive) | 92.8 | -0.438 (inactive) | -9.2e-05 (inactive) | 0.006 (inactive) | -6.05% (inactive) | -5.26% (inactive)
7 | CCOC(=O)N1CCN(C(=O)COc2cc(=O)n(C)c3ccccc23)CC1 | 341 | 1.7% (inactive) | -0.1% (inactive) | 94.2 | 1.7% (inactive) | 118 | -0.565 (inactive) | 4.1e-05 (inactive) | 0.00524 (inactive) | -5.65% (inactive) | -23.1% (inactive)
8 | CC(C)C(c1nnnn1C1CCCC1)N1CCN(C(=O)c2ccco2)CC1 (stereo not drawn) | 426 | 9.7% (inactive) | -33.8% (inactive) | 67.7 | -101% (inactive) | 115 | -0.566 (inactive) | -1.1e-05 (inactive) | 0.00617 (inactive) | -4.43% (inactive) | 4.27% (inactive)
9 | CCOc1ccccc1N1CCN(C(=O)c2ccncc2)CC1 | 428 | -1.5% (inactive) | 12.2% (inactive) | 90.1 | 11.7% (inactive) | 105 | -0.421 (inactive) | -0.000112 (inactive) | 0.00573 (inactive) | -5.17% (inactive) | 15.5% (inactive)
10 | CCN(CC)S(=O)(=O)c1ccc(Cl)c(C(=O)OC)c1 | 456 | -5% (inactive) | 0.1% (inactive) | 87.5 | 8.3% (inactive) | 123 | -0.493 (inactive) | -2.2e-05 (inactive) | 0.00748 (inactive) | 20.5% (inactive) | 21.4% (inactive)
11 | Cc1[nH]c(=O)[nH]c(=O)c1S(=O)(=O)N1CCCC(C(=O)NCc2ccco2)C1 (stereo not drawn) | 377 | -2.8% (inactive) | -4.9% (inactive) | 104 | -48.3% (inactive) | 106 | -0.402 (inactive) | -2.3e-05 (inactive) | 0.00332 (inactive) | -2.81% (inactive) | 24.8% (inactive)
12 | CC(=O)Nc1nc2c(c3c1c(=O)oc1ccccc13)CC(C)CC2 (stereo not drawn) | 509 | -11.6% (inactive) | 14.7% (inactive) | 61.9 | 13.1% (inactive) | 82.7 | -0.457 (inactive) | -1.3e-05 (inactive) | 0.00575 (inactive) | 12.8% (inactive) | 32.3% (inactive)
13 | COc1cc(NC(=O)c2nccnc2C(=O)O)cc(OC)c1 | 856 | 1.2% (inactive) | -12.8% (inactive) | 81.8 | -30.5% (inactive) | 117 | -0.554 (inactive) | -2e-05 (inactive) | 0.00607 (inactive) | -3.73% (inactive) | 6.75% (inactive)
14 | CN(C)S(=O)(=O)N1CCN(S(=O)(=O)c2ccc(F)cc2)CC1 | 787 | 3.6% (inactive) | -7% (inactive) | 103 | -118% (inactive) | 141 | -0.436 (inactive) | -9.3e-07 (inactive) | 0.00495 (inactive) | -20.1% (inactive) | -21% (inactive)
15 | CC(C)NC(=O)Nc1cccs1 | 708 | 3% (inactive) | 21.6% (inactive) | 104 | -84.5% (inactive) | 105 | -0.507 (inactive) | -5.6e-05 (inactive) | 0.00565 (inactive) | 11.4% (inactive) | 4.68% (inactive)
16 | CSc1nc(N2CCOCC2)c2ccccc2n1 | 730 | -29.3% (inactive) | 13.4% (inactive) | 80.7 | -56.6% (inactive) | 114 | -0.601 (inactive) | -3.9e-05 (inactive) | 0.00469 (inactive) | 6.41% (inactive) | -10.5% (inactive)
17 | CCOC(=O)Cc1csc(NC(=O)CSc2nnc(C(C)C)n2CC)n1 | 812 | -6.2% (inactive) | 13.4% (inactive) | 89.5 | -33.7% (inactive) | 119 | -0.317 (inactive) | 1.9e-05 (inactive) | 0.00691 (inactive) | 18.4% (inactive) | 21.8% (inactive)
18 | O=C(Cc1cccs1)Nc1ccccc1NC(=O)Cc1cccs1 | 323 | -1.4% (inactive) | 16.2% (inactive) | 82.6 | 7.1% (inactive) | 88.2 | -0.366 (inactive) | -7.6e-05 (inactive) | 0.00795 (inactive) | 9.79% (inactive) | 34.9% (inactive)
19 | O=C1CCN(C(=O)c2ccccc2)C2CCCCC12 (stereo not drawn) | 511 | -8.7% (inactive) | 4.4% (inactive) | 41.3 | 19.1% (inactive) | 81.9 | -0.408 (inactive) | 1.6e-05 (inactive) | 0.00412 (inactive) | -7.18% (inactive) | 15.9% (inactive)
20 | COc1ccccc1NS(=O)(=O)c1ccc(OC)c(OC)c1 | 401 | 5.5% (inactive) | 0.8% (inactive) | 101 | 30.1% (inactive) | 96 | -0.484 (inactive) | -4.4e-05 (inactive) | 0.00597 (inactive) | 1.27% (inactive) | 24.3% (inactive)
21 | Cn1c(=O)c2c(nc(SCCCC#N)n2Cc2c(F)cccc2Cl)n(C)c1=O | 868 | 0.6% (inactive) | 9.8% (inactive) | 82.3 | -6.8% (inactive) | 108 | -0.589 (inactive) | -6.6e-06 (inactive) | 0.00598 (inactive) | -9.31% (inactive) | 7.45% (inactive)
22 | COc1cccc(C2=NOC(C(=O)Nc3cc(C)nn3-c3ccccc3)C2)c1OC (stereo not drawn) | 570 | -6.2% (inactive) | -1.5% (inactive) | 105 | -19.4% (inactive) | 107 | -0.586 (inactive) | -5.4e-05 (inactive) | 0.00584 (inactive) | 16.2% (inactive) | 23.8% (inactive)
23 | O=C(NCc1ccccc1)C1CCCN(S(=O)(=O)c2cccnc2)C1 (stereo not drawn) | 230 | -0.7% (inactive) | 0.8% (inactive) | 92.5 | -59.6% (inactive) | 98.3 | -0.549 (inactive) | -1.4e-05 (inactive) | 0.0054 (inactive) | 5.96% (inactive) | 11% (inactive)
24 | CCn1c(SCC(=O)N2c3ccccc3CCc3ccccc32)nc2c1c(=O)n(C)c(=O)n2C | 706 | -3.2% (inactive) | 25.6% (inactive) | 80.2 | -2.5% (inactive) | 131 | -0.516 (inactive) | -8.1e-05 (inactive) | 0.0052 (inactive) | 5.5% (inactive) | 16.2% (inactive)
25 | CCC(=O)N1CCN(c2nc(-c3ccccc3)c3c(c2C#N)CCCC3)CC1 | 501 | 6.3% (inactive) | 0.7% (inactive) | 98.3 | -27.6% (inactive) | 108 | -0.317 (inactive) | -8.2e-07 (inactive) | 0.00519 (inactive) | 13.4% (inactive) | 44.4% (inactive)
26 | COc1ccc(-c2nnc(SCC(=O)N3CCCCC3)o2)cc1OC | 670 | -1.6% (inactive) | 5.7% (inactive) | 120 | -85.6% (inactive) | 123 | -0.543 (inactive) | -9.6e-06 (inactive) | 0.00656 (inactive) | 3.05% (inactive) | 15.9% (inactive)
27 | Cc1c(C(=O)Nc2nnc(C(F)(F)F)s2)oc2ccccc12 | 778 | -8.8% (inactive) | -7.7% (inactive) | 121 | -57.7% (inactive) | 108 | -0.419 (inactive) | 2.3e-05 (inactive) | 0.00814 (inactive) | -13.9% (inactive) | -95.9% (inactive)
28 | CCn1cc(C(=O)NCCCOC)c(=O)c2cc(S(=O)(=O)N(C)C)ccc21 | 693 | -5% (inactive) | 6% (inactive) | 82.6 | -42.6% (inactive) | 112 | -0.418 (inactive) | 3.3e-05 (inactive) | 0.00533 (inactive) | 4.09% (inactive) | 31.3% (inactive)
